# Records with an inconclusive call do not appear. The source made the active and inactive calls. The call rests on the fitted dose curve; in most records, active means well fitted curve in the direction sought with a large enough effect; inconclusive means small, poorly fitted or top-dose-only effect, or another doubt; inactive means no such curve, though single readings can be large; an effect the other way counts as inactive or inconclusive.
# Experiments:
# [1] = qHTS of pediatric cancer cell lines to identify multiple opportunities for drug repurposing: Primary screen for SK-N-SH cells (AID 1347098); further: nearly all actives have a fitted effect of over 65% in size
# Outline: (§1)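 Cells (500-1,000/well) rested 5 h, then received compounds for 48 h; metabolically active cells were measured by CellTiter-Glo luminescence. Final concentrations spanned up to 46 µM (MIPE, 11-point) or 0.59 nM-46 µM (NPC, 8-point) in primary screens, 11-point in follow-ups.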
# [2] = qHTS of pediatric cancer cell lines to identify multiple opportunities for drug repurposing: Primary screen for NB1643 cells (AID 1347099); further: nearly all actives have a fitted effect of over 50% in size
# Outline: (§2)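 Phenotypic viability qHTS, 48 h compound exposure, CellTiter-Glo luminescence read-out; multi-concentration dosing so that potency and efficacy derive directly from the primary screen's curves.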
# [3] = qHTS of pediatric cancer cell lines to identify multiple opportunities for drug repurposing: Primary screen for LAN-5 cells (AID 1347100)
# Outline: (§3)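 Cells (500-1,000/well) in growth media were settled 5 h at 37 degrees C, then given compounds for 48 h. Viability was read as CellTiter-Glo luminescence. Primary runs used MIPE at 11 points (0.78 nM-46 µM) and NPC at 8 points (0.59 nM-46 µM); follow-ups used 11 points.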
# [4] = qHTS of pediatric cancer cell lines to identify multiple opportunities for drug repurposing: Primary screen for BT-12 cells (AID 1347101); further: nearly all actives have a fitted effect of over 25% in size
# Outline: as §1
# [5] = qHTS of pediatric cancer cell lines to identify multiple opportunities for drug repurposing: Primary screen for Rh18 cells (AID 1347102); further: nearly all actives have a fitted effect of over 65% in size
# Outline: as §3
# [6] = qHTS of pediatric cancer cell lines to identify multiple opportunities for drug repurposing: Primary screen for OHS-50 cells (AID 1347103); further: nearly all actives have a fitted effect of over 40% in size
# Outline: as §1
# [7] = qHTS of pediatric cancer cell lines to identify multiple opportunities for drug repurposing: Primary screen for RD cells (AID 1347104); further: nearly all actives have a fitted effect of over 55% in size
# Outline: as §2
# [8] = qHTS of pediatric cancer cell lines to identify multiple opportunities for drug repurposing: Primary screen for MG 63 (6-TG R) cells (AID 1347105); further: nearly all actives have a fitted effect of over 50% in size
# Outline: as §2
# [9] = qHTS of pediatric cancer cell lines to identify multiple opportunities for drug repurposing: Primary screen for control Hh wild type fibroblast cells (AID 1347106); further: nearly all actives have a fitted effect of over 55% in size
# Outline: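 Viability after 48 h compound treatment at 37C, 500-1,000 cells/well, read as ATP luminescence with CellTiter-Glo. Primary screens used 11-point (MIPE, 0.78 nM-46 µM) or 8-point (NPC, 0.59 nM-46 µM) final concentrations; follow-up screens used 11-point dilutions.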
# [10] = qHTS of pediatric cancer cell lines to identify multiple opportunities for drug repurposing: Primary screen for Rh41 cells (AID 1347108); further: nearly all actives have a fitted effect of over 70% in size
# Outline: as §2
# [11] = qHTS of pediatric cancer cell lines to identify multiple opportunities for drug repurposing: Primary screen for Saos-2 cells (AID 1347097); further: nearly all actives have a fitted effect of over 40% in size
# Outline: as §2
# [12] = qHTS of pediatric cancer cell lines to identify multiple opportunities for drug repurposing: Primary screen for Rh30 cells (AID 1347107); further: nearly all actives have a fitted effect of over 75% in size
# Outline: as §3
# [13] = qHTS of pediatric cancer cell lines to identify multiple opportunities for drug repurposing: Confirmatory screen for NB1643 cells (AID 1347109); further: nearly all actives have a fitted effect of over 45% in size
# Outline: as §3
# [14] = qHTS of pediatric cancer cell lines to identify multiple opportunities for drug repurposing: Confirmatory screen for A673 cells (AID 1347110);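 further: cells exposed to compound for 48 h before the viability read; nearly all actives have a fitted effect of over 65% in size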
# Outline: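 A673 cells seeded at 500-1,000 cells/well, rested 5 h, then dosed; primary MIPE 11-point (0.78 nM to 46 µM), NPC (0.59 nM to 46 µM); confirmatory 11-point. CellTiter-Glo luminescence after 48 h.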
# [15] = qHTS of pediatric cancer cell lines to identify multiple opportunities for drug repurposing: Confirmatory screen for SK-N-MC cells (AID 1347111);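 further: cells exposed to compound for 48 h before the readout; nearly all actives have a fitted effect of over 70% in size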
# Outline: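 Metabolically active cells were quantified by ATP-dependent luminescence (CellTiter-Glo, 15 min at room temperature) following 48 h treatment. Cells had been plated at 500-1,000 per well and settled for 5 h beforehand.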
# [16] = qHTS of pediatric cancer cell lines to identify multiple opportunities for drug repurposing: Confirmatory screen for BT-12 cells (AID 1347112); further: nearly all actives have a fitted effect of over 55% in size
# Outline: as §3
# [17] = qHTS of pediatric cancer cell lines to identify multiple opportunities for drug repurposing: Confirmatory screen for LAN-5 cells (AID 1347113); further: nearly all actives have a fitted effect of over 65% in size
# Outline: as §3
# [18] = qHTS of pediatric cancer cell lines to identify multiple opportunities for drug repurposing: Confirmatory screen for DAOY cells (AID 1347114); further: nearly all actives have a fitted effect of over 65% in size
# Outline: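 Viability measured as metabolically active cells via CellTiter-Glo luminescence following 48 hours of compound exposure, 11-point dilutions in confirmatory testing. 500-1,000 cells/well plated 5 hours before dosing; controls were DMSO and 2.3 µM bortezomib.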
# [19] = qHTS of pediatric cancer cell lines to identify multiple opportunities for drug repurposing: Confirmatory screen for NB-EBc1 cells (AID 1347115);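 further: cells exposed to compound for 48 h before the viability read; nearly all actives have a fitted effect of over 45% in size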
# Outline: as §3
# Potency means the concentration at half of the fitted maximal effect.
smiles,measurement,setting,value
CCN(CC)CCCCNc1ncc2cc(-c3cc(OC)cc(OC)c3)c(NC(=O)NC(C)(C)C)nc2n1,Potency,[1],6.81 µM (active)
same,Potency,[2],inactive
same,Potency,[3],18.7 µM (active)
same,Potency,[4],24.3 µM (active)
same,Potency,[5],13.2 µM (active)
same,Potency,[6],24.3 µM (active)
same,Potency,[7],16.6 µM (active)
same,Potency,[8],inactive
same,Potency,[9],29.6 µM (active)
same,Potency,[10],11.8 µM (active)
COc1ccc2c(c1)CC[C@@H](CN(C)CC(=O)O)[C@H]2c1ccccc1,Potency,[11],2.09 µM (active)
same,Potency,[3],1.05 µM (active)
same,Potency,[6],4.32 µM (active)
same,Potency,[8],2.96 µM (active)
same,Potency,[9],inactive
same,Potency,[12],inactive
same,Potency,[10],5.9 µM (active)
CNC(=O)CN1CCC(Oc2cc3c(Nc4cccc(Cl)c4F)ncnc3cc2OC)CC1,Potency,[11],0.0187 µM (active)
same,Potency,[1],0.0607 µM (active)
same,Potency,[3],0.001 µM (active)
same,Potency,[4],0.0014 µM (active)
same,Potency,[7],0.0026 µM (active)
same,Potency,[9],inactive
same,Potency,[10],0.0469 µM (active)
same,Potency,[13],1.04 µM (active)
same,Potency,[14],inactive
same,Potency,[15],1.47 µM (active)
same,Potency,[16],inactive
same,Potency,[17],1.17 µM (active)
same,Potency,[18],inactive
same,Potency,[19],4.65 µM (active)
OCCCNc1cc(-c2ccnc(Nc3cccc(Cl)c3)n2)ccn1,Potency,[11],0.148 µM (active)
same,Potency,[4],0.193 µM (active)
same,Potency,[6],0.153 µM (active)
same,Potency,[12],inactive
same,Potency,[10],0.235 µM (active)
same,Potency,[13],0.104 µM (active)
same,Potency,[14],0.0928 µM (active)
same,Potency,[15],0.261 µM (active)
same,Potency,[16],0.329 µM (active)
same,Potency,[17],0.261 µM (active)
same,Potency,[19],inactive
NCC(=O)Nc1ccc(-n2nc(C(F)(F)F)cc2-c2ccc3c(ccc4ccccc43)c2)cc1,Potency,[11],26.4 µM (active)
same,Potency,[2],18.7 µM (active)
same,Potency,[3],23.5 µM (active)
same,Potency,[4],24.3 µM (active)
same,Potency,[5],26.4 µM (active)
same,Potency,[6],30.6 µM (active)
same,Potency,[7],16.6 µM (active)
same,Potency,[9],inactive
same,Potency,[14],11.7 µM (active)
same,Potency,[15],0.329 µM (active)
same,Potency,[17],2.93 µM (active)
same,Potency,[19],7.37 µM (active)
Cc1cccc(C=NNc2cc(N3CCOCC3)nc(OCCc3ccccn3)n2)c1,Potency,[1],24.1 µM (active)
same,Potency,[2],16.6 µM (active)
same,Potency,[8],inactive
same,Potency,[9],inactive
COc1cc(C(=O)NS(=O)(=O)c2ccccc2C)ccc1Cc1cn(C)c2ccc(NC(=O)OC3CCCC3)cc12,Potency,[11],20.9 µM (active)
same,Potency,[5],26.4 µM (active)
same,Potency,[6],21.7 µM (active)
same,Potency,[7],37.2 µM (active)
same,Potency,[8],29.6 µM (active)
same,Potency,[9],inactive
COc1cc(-c2nn(C3CCC(N4CCN(C(C)=O)CC4)CC3)c3ncnc(N)c23)ccc1NC(=O)c1cc2ccccc2n1C (stereo unspecified),Potency,[11],0.526 µM (active)
same,Potency,[1],3.41 µM (active)
same,Potency,[3],0.332 µM (active)
same,Potency,[6],2.17 µM (active)
CC(C)CC(=O)Nc1n[nH]c2c1CN(C(=O)C1CCN(C)CC1)C2(C)C,Potency,[11],5.26 µM (active)
same,Potency,[4],2.43 µM (active)
same,Potency,[5],inactive
same,Potency,[6],3.43 µM (active)
same,Potency,[12],inactive
same,Potency,[10],3.72 µM (active)
same,Potency,[13],inactive
same,Potency,[14],1.04 µM (active)
same,Potency,[16],2.93 µM (active)
CCN1CCN(CC(=O)Nc2ccc(-c3cccc4c(=O)cc(N5CCOCC5)oc34)c3sc4ccccc4c23)CC1,Potency,[11],2.96 µM (active)
same,Potency,[1],6.07 µM (active)
same,Potency,[3],0.833 µM (active)
same,Potency,[5],1.18 µM (active)
same,Potency,[6],0.172 µM (active)
same,Potency,[7],0.743 µM (active)
same,Potency,[9],inactive
same,Potency,[12],10.5 µM (active)
same,Potency,[10],1.66 µM (active)
CNC(=O)c1cc(Oc2ccc(NC(=O)Nc3cc(C(C)(C)C)nn3-c3ccc4ncccc4c3)c(F)c2)ccn1,Potency,[11],16.6 µM (active)
same,Potency,[1],19.2 µM (active)
same,Potency,[2],4.69 µM (active)
same,Potency,[4],24.3 µM (active)
same,Potency,[5],20.9 µM (active)
same,Potency,[6],27.3 µM (active)
same,Potency,[7],10.5 µM (active)
same,Potency,[10],23.5 µM (active)
Nc1nc(NCCNc2ncc(-n3ccnc3)c(-c3ccc(Cl)cc3Cl)n2)ccc1[N+](=O)[O-],Potency,[11],26.4 µM (active)
same,Potency,[2],18.7 µM (active)
same,Potency,[3],10.5 µM (active)
same,Potency,[4],24.3 µM (active)
same,Potency,[5],14.8 µM (active)
same,Potency,[6],19.3 µM (active)
same,Potency,[7],14.8 µM (active)
same,Potency,[8],14.8 µM (active)
Cc1ccc2nc(NC(=O)CSc3nc4c(c(=O)n3-c3ccccc3)SCC4)sc2c1,Potency,[11],14.8 µM (active)
same,Potency,[3],14.8 µM (active)
same,Potency,[4],5.44 µM (active)
same,Potency,[6],13.7 µM (active)
same,Potency,[10],14.8 µM (active)
same,Potency,[14],1.04 µM (active)
same,Potency,[15],11.7 µM (active)
same,Potency,[16],3.29 µM (active)
same,Potency,[18],7.37 µM (active)
Cc1cc(C(=O)N2CCN(c3cccc(Cl)c3)CC2)n(-c2ccccc2)n1,Potency,[11],0.118 µM (active)
same,Potency,[3],0.743 µM (active)
same,Potency,[4],6.85 µM (active)
same,Potency,[5],inactive
same,Potency,[12],inactive
same,Potency,[10],2.35 µM (active)
same,Potency,[14],2.33 µM (active)
same,Potency,[15],2.61 µM (active)
same,Potency,[18],0.928 µM (active)
COc1cc2c(Nc3ccc(NC(=O)c4ccccc4)cc3)ncnc2cc1OCCCN1CCOCC1,Potency,[2],26.4 µM (active)
same,Potency,[3],0.743 µM (active)
same,Potency,[6],27.3 µM (active)
same,Potency,[7],33.2 µM (active)
same,Potency,[9],inactive
same,Potency,[12],inactive
CCCCOc1c(C(=O)c2c(F)cc(C)cc2F)cnc2n[nH]cc12,Potency,[11],3.72 µM (active)
same,Potency,[2],2.96 µM (active)
same,Potency,[3],4.18 µM (active)
same,Potency,[4],6.11 µM (active)
same,Potency,[5],inactive
same,Potency,[6],5.44 µM (active)
same,Potency,[7],18.7 µM (active)
same,Potency,[8],11.8 µM (active)
same,Potency,[12],inactive
same,Potency,[10],18.7 µM (active)
